Source: PubChem BioAssay AID1508602 (The Scripps Research Institute Molecular Screening Center, 2020)
“And” between values parts separate entries of the source, which are not always exact repeats. Identical values can stand only once. Hit rate of the full screen: of about 650,000 compounds, about 6,800 (1%) were called active. This excerpt belongs to a sample that is enriched for actives. A number with no mark means an inactive call. No stated cut-off is given here; in the data, active means activation above about 4.9%; inactive means the rest.

Target: G-protein coupled receptor 151 (Homo sapiens) (UniProt Q8TDV0)
Assay: activates the human receptor GPR151, primary screen, cell-based, PathHunter beta-arrestin, luminescence (AID 1508602);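 further: 0% = median of compound wells and 100% = cells with positive control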
Details: PathHunter beta-arrestin GPR151 cells, at 11.2 µM, stronger effect = higher value

Chain of G-protein coupled receptor 151 (Homo sapiens) (Q8TDV0 whole entry, looked up): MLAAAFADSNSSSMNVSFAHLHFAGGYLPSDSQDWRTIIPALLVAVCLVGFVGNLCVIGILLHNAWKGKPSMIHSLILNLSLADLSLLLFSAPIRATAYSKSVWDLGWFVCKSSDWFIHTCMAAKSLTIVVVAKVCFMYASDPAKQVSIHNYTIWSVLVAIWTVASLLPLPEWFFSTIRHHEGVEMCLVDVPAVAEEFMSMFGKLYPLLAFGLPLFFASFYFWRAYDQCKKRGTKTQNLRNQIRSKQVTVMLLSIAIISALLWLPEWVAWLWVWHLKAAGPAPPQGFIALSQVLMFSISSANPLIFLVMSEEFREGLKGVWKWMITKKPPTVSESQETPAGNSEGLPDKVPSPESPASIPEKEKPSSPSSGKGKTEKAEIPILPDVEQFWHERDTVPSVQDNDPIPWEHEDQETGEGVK

Structure (SMILES)	activation
Cc1cccc(OCCNC(=S)NC(=O)c2cccnc2)c1	7.55% (active)
CC(C)NC(=O)/C=C/c1ccccc1Cl	5.07% (active)
CN1CCC[C@@H]1CCOC(C)(c1ccccc1)c1ccc(Cl)cc1 (stereo partly drawn)	-2.7% and 3.67%
CCOc1ccc(NC(=O)NC(=O)N(C)S(C)(=O)=O)cc1	-0.0562%
Cc1cc(C)c(/C=N/NC(=O)c2nnn(-c3nonc3N)c2CN(C)C)c(C)c1	-0.818%
O=S(=O)(NCc1csc(-c2cccnc2)n1)c1ccc2ccccc2c1	5.9% (active)
Nc1nnnn1/N=C\c1ccc(O)c(O)c1	0.149%
O=C(/C=N/Nc1ccc([N+](=O)[O-])cc1[N+](=O)[O-])c1ccco1	0.644%
COc1ccc(C(=O)Nc2ccc(S(=O)(=O)N(C)C3CCCCC3)cc2)cc1	-0.159%
CCCCOc1ccc(S(=O)(=O)NC2CCCCC2)cc1	-1.26%
CC(C)[C@H](O)C(=O)N1CCC(C(=O)Nc2ccc3[nH]ncc3c2)CC1	-0.359%
Cc1ccc(Cl)cc1NC(=O)CSc1nnc(-c2ccc(N)cc2)n1C	0.746%
O=C(Nc1ccccc1C(F)(F)F)c1cc(S(=O)(=O)N2CCCCCC2)ccc1F	0.584%
CC12CCC(C(=O)Nc3ncc(Cl)cc3Cl)(CC1=O)C2(C)C (stereo not drawn)	5.35% (active)
Cc1cccc(C)c1OCC(=O)OCCNC(=O)c1cccnc1	2.35%
COc1ccc(OC)c(/C=N/n2nnnc2N)c1	8.6% (active)
COc1cc([N+](=O)[O-])ccc1NC(=O)N1CCN(C2CCCCC2)CC1	-0.0069%
c1ccc(CSc2ncnc3sc4c(c23)CCCC4)cc1	3.13%
COc1ccc(NC(=O)Cn2c(-c3ccc(OC)cc3)cn(-c3ccc(C)cc3)c2=O)cc1	7.86% (active)
COc1ccccc1C(=O)CN1CCN(S(=O)(=O)c2ccc(Cl)cc2)CC1	1.49%
CCOc1ccc(NC(=O)CSC2=C(C#N)C(c3ccc(Cl)cc3Cl)CC(=O)N2)cc1 (stereo not drawn)	-1.43%
COc1ccc([N+](=O)[O-])cc1N1C(=O)c2ccc(-c3nc4ccccc4c(=O)o3)cc2C1=O	2.31%
CCOC(=O)c1oc2ccc(C=O)c(Cl)c2c1C	0.651%
COc1ccc(C(=O)N2CCC(C(N)=O)CC2)cc1OC	1.14%

Structure (SMILES)	activation
COc1ccc([C@H](O)[C@@H]2CCCN(C(=O)OC(C)(C)C)C2)cc1	0.253%
CC(=O)c1ccc(C(=O)NCC2Cc3cc(Cl)cc(-c4ccncc4)c3O2)s1 (stereo not drawn)	1.35%
CCOc1ccc(-c2nn(-c3ccccc3)cc2C2C(C(=O)OCc3ccccc3)=C(C)NC(C)=C2C(=O)OCc2ccccc2)cc1	1.89%
CCN(CC)S(=O)(=O)c1ccc(N2CCCC2)c(C(=O)O)c1	1.07%
Nc1nc(SCc2cccc3ccccc23)c2[nH]cnc2n1	-0.0695%
CCOc1ccc(NC(=O)N2CCN(CC)CC2)cc1	5.53% (active)
CCN1CCN(C(=O)c2cc3c(=O)n(C)c4ccccc4c3s2)CC1	0.989%
Nc1ncnc(Oc2ccccc2Cl)c1[N+](=O)[O-]	1.64%
O=C(CC1C(=O)NCCN1CCc1ccccc1)NCCCn1ncc2ccccc21 (stereo not drawn)	0.711%
CCCC1=C(C(=O)OCC)C(c2ccc(O)c(OC)c2)C(C#N)=C(N)O1 (stereo not drawn)	2.22%
CC(C)C[C@H]1NC(=O)[C@@H]2C[C@H](NCc3ccccc3)CN2C1=O	2.09%
CCOC(=O)N1CCN(Cc2nc3c(c(=O)n(C)c(=O)n3C)n2CC(C)C)CC1	-1.33%
COC(=O)[C@@H]1CC(O)CN1C(=O)C12CC3CC(CC(C3)C1)C2 (stereo partly drawn)	6.17% (active)
COC(=O)c1cccc(-n2nnnc2SCC(=O)Nc2nc(C(C)(C)C)cs2)c1	-0.122%
COCCn1cc(C(=O)N2CCCCCC2)c2c3ccccc3n(C)c2c1=O	0.412%
COc1ccc(S(=O)(=O)Oc2ccc(Cl)c3cccnc23)cc1OC	2.28%
CCOC(=O)C1=C(C)N(c2ccc(C)cc2)C(=O)/C1=C\c1ccc(OC)cc1	-0.542%
Cc1ccc(N2C(=O)NC(NC(=O)c3cccs3)(C(F)(F)F)C2=O)cc1 (stereo not drawn)	1.1%
COc1ccc(NC(=O)Cc2ccc(C)cc2)cc1	-2.5%
CCCNc1nc(Cl)nc2c1ncn2Cc1ccc(C(F)(F)F)cc1	0.16%
Cc1ccc(C(C)C)c(OCCN2CCNCC2)c1	0.889%
CCOc1ccc(C2C(C(=O)Nc3ccc(C)c(F)c3)c3ccccc3C(=O)N2CCN2CCOCC2)cc1 (stereo not drawn)	-1.65%
CCc1cccc(CC)c1NC(=O)CCS(=O)(=O)c1ccc2c(c1)SCC(=O)N2	-0.523%
c1ccc(CN2CCC(Nc3nnnn3-c3ccccc3)CC2)cc1	0.295%

Structure (SMILES)	activation
O=C1c2cccnc2C(=O)N1CCc1ccc(S(=O)(=O)N2CCCc3ccccc32)cc1	-2.73%
NC(=O)c1ccccc1NS(=O)(=O)c1cc(C(=O)O)c(Cl)cc1Cl	1.03%
COc1ccc(-c2noc(N3CCC(C(=O)NCCCN4CCN(C)CC4)CC3)n2)cc1	7.49% (active)
COc1ccc(N2C(=O)CN(C(=O)c3cc(C(F)(F)F)[nH]n3)CC23CCCC3)cc1	-0.225%
CC(=O)NC(CC(=O)O)c1ccc(F)cc1 (stereo not drawn)	6.23% (active)
COc1ccc(/C=N/N2CCN(c3ccccn3)CC2)cc1	0.849%
O=C(CSc1nc2ccccc2c(=O)n1CCCN1CCN(c2cccc(Cl)c2)CC1)N1CCCCCC1	0.298%
O=c1c2c([nH]c(=S)n1Cc1ccco1)-c1ccccc1CC21CCCCC1	-0.102%
CCOC(=O)c1sc(NC(=O)CSc2ncccn2)c(C#N)c1C	4.97% (active)
Cc1nc([N+](=O)[O-])cn1CC(=O)C12CC3CC(CC(C3)C1)C2	0.332%
Cc1ccc(C(=O)NCC(=O)OCC(=O)N(C(C)C)C(C)C)cc1C	-0.906%
Oc1ccc(-c2n[nH]c(=S)o2)cc1	-2.2%
Cc1cc2c(cc1S(=O)(=O)CCC(=O)Nc1ccccc1Cl)OCC(=O)N2	12% (active)
CCOc1ccc(CN2CCN(Cc3ccc(C)o3)C(CCO)C2)cc1CO (stereo not drawn)	1.78%
NC(=O)c1c(NC(=O)c2ccccc2F)sc2c1CCCCCC2	1.12%
CCc1ccc(-c2ccc(C3CCC(CC)CC3)cc2)nc1 (stereo not drawn)	10.7% (active)
CCOc1ccc(C(=O)Nc2ccc3c4c(cccc24)CC3)cc1	0.563%
CCSc1nc2sccn2c(=O)c1C(=O)NC(Cc1ccccn1)C(F)(F)F (stereo not drawn)	4.95% (active)
CC(=O)Nc1cccc(-c2csc(C)n2)c1	-0.0322%
O=C(CN1C(=O)NC2(CCCCCC2)C1=O)Nc1ccc(S(=O)(=O)N2CCCC2)cc1	1.73%
COc1cc2nc(-c3ccc(N4CCOCC4)nc3)nc(Nc3ccc(NC(C)=O)cc3)c2cc1OC	0.834%
CCCC1CCC(c2ccc(-c3ccc(CC)cn3)cc2F)CC1 (stereo not drawn)	3.24%
C=CCN(c1ccc(C(=O)Nc2ccc(Br)c(Cl)c2)cc1)S(C)(=O)=O	0.888%
O=C1N[C@@H](COCc2ccccc2)C(=O)N2C[C@@H](NCc3ccsc3)C[C@@H]12	1.22%

Structure (SMILES)	activation
O=C(N1CCCCCC1)C12CC3CC(CC(C3)C1)C2	0.202%
O=C(CN1C(=O)c2ccccc2C1=O)NC(c1ccccc1)c1ccc(Br)cc1 (stereo not drawn)	5.23% (active)
COc1ccc(-c2cc(N)n(S(=O)(=O)c3ccccc3)n2)c(OC)c1	6.94% (active)
COc1ccc(-c2noc(N3CCCC(C(=O)NCCCN4CCC(C)CC4)C3)n2)cc1 (stereo not drawn)	-1.28%
COc1cccc(OC)c1C(=O)Nc1cc(C(=O)O)ccc1C	1.75%
COc1cccc(NC(=O)CSc2nnc(-c3ccc(NS(C)(=O)=O)cc3)o2)c1	0.627%
COc1cc(Nc2cc(N3CCN(c4ccc(F)cc4)CC3)c3noc4c3c2C(=O)c2ccccc2-4)cc(OC)c1OC	5.65% (active)
Cn1cccc1CC(=O)N/N=C\c1c(Cl)cccc1Cl	0.023%
COc1cccc(-c2nc3nc(C)c(CCC(=O)NC4CCCC4)c(C)n3n2)c1	0.324%
Cc1ccc(N(CC(=O)N/N=C/c2ccc(C)c(C)c2C)S(C)(=O)=O)cc1	0.882%
CCOC(=O)c1c(NC(=O)c2nn3c(C(F)(F)F)cc(-c4ccc(OC)cc4)nc3c2Cl)sc2c1CCCC2	0.0805%
COc1ccc(NC(=O)c2ccc(F)c3ccccc23)cc1	0.361%
CCn1c(COc2ccccc2OC)nnc1SCC(=O)NC	1.05%
COc1cc(NC(=O)c2sc3ncnc(N4CCCCC4)c3c2C)cc(OC)c1OC	5.99% (active)
CS(=O)(=O)N(CC(=O)Nc1ccc(F)cc1F)c1ccc(F)cc1	7.88% (active)
COc1cccc(/C=C2\C(=O)NC(=O)N(c3ccccc3Cl)C2=O)c1	1.26%
CC(C)(C)c1ccc(C2/C(=C(/O)c3ccccc3)C(=O)C(=O)N2c2ccc(OCC(=O)O)cc2)cc1 (stereo not drawn)	-0.849%
CCCn1c(=O)c2c(nc3n(-c4ccc(C)cc4)c(C)c(C)n23)n(C)c1=O	3.26%
O=C(NCCc1ccsc1)c1ccccc1Cl	-3.26%
CSc1ncc(C(=O)Nc2ccc(F)cc2C)c(C)n1	-0.309%
COC(=O)c1cc(CNC(=O)c2cc3ncccn3n2)cc(NC(=O)Cc2ccsc2)c1	-0.0871%
